# Experimental data taken from PubChem BioAssay.
# Values joined by “and” are separate entries in the source; they are usually repeats but may differ in a detail not shown here. Equal values may be shown once. Active and inactive are the calls of the source. Unless noted, the rule behind the calls is not given here.
# What was measured:
# [1] = viability loss with induced miR-34 in A549 – imaging, A549 dox-inducible miR-34, nuclei and caspase counts, primary screen (AID 1347080;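 active = compounds whose cell count with miR-34 switched on is under 0.7 times the count with it off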); details: A549 miR-34 inducible, Hoechst nuclei count, 48 h
# [2] = compounds altering HSF1 focus formation in cells – imaging, Selleck Cancer Library (AID 1347162; in the data active = plate-normalised HSF1 focus index below about 0.46); details: human cells, HSF1 nuclear foci imaging, at 10 µM; SSMD: measured here: HSF1 foci SSMD mean; cell count: measured here: cell number; plate-normalised HSF1 focus index: stronger effect = lower value
# [3] = blockers of cellular phospholipid synthesis – cell-based, LOPAC library, screen 4, primary screen (AID 1347384); details: animal cells, phospholipid biosynthesis inhibition screen; at 10 µM
# [4] = galactose survival enhancers in mitochondrial complex I cybrids – cell-based, galactose medium, ATP luminescence, primary screen (AID 1645843;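 active = z-score of at least 1.8 in each of two replicates, scored against plate mean and spread of sample wells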;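 note: positive z means more ATP and so rescue of galactose-driven cybrid death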); details: complex I mutant cybrid cells, 72 h, stronger effect = higher value
# [5] = compounds altering circadian rhythm period length – cell-based, LOPAC library, luminescence reporter (AID 2774); details: circadian reporter cells, at 7 µM, actives lie on both sides;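 note: values are relative to mean of DMSO wells on each plate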
# [6] = test system: Hepatitis C virus NS3 helicase; assay: blockers of NS3h binding to ssDNA – biochemical, fluorescence polarization, LOPAC1280 library, primary screen (AID 687035; in the data active = inhibition above about 37%); details: Purified HCV NS3 helicase, Cy5-dT15 ssDNA binding fluorescence polarization; stronger effect = higher value; concentration not given here
# [7] = compounds altering Cy5-DNA-NS3h complex signal – biochemical, LOPAC1280, artefact control for HCV NS3 helicase inhibitor project (AID 687037); details: Cy5-DNA-NS3h complex fluorescence interference counterscreen
# [8] = molecular target: NAD(+) hydrolase SARM1 (Homo sapiens) (UniProt Q6SZW1); assay: blocking NAD cleavage by SARM1 SAM-TIR – cell lysate, NAD-Glo luminescence (AID 1508614;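 active = compound whose remaining NAD level is above about 45 nM, limit read from the data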;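 note: higher remaining NAD means stronger inhibition of SARM1 NADase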); details: SAM-TIR HEK293T lysate NADase, at 1 µM, stronger effect = higher value
# [9] = compounds altering viability of human ES cells (AID 493140); details: human embryonic stem cell survival screen; stronger effect = higher value;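 note: cells exposed to compounds for four days before counting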
# [10] = chitosan synthesis blockers in C. neoformans – flow cytometry, Cibacron Brilliant Red staining (AID 1347148); details: Cryptococcus neoformans chitosan, stronger effect = lower value; at 10 µM unless noted;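 note: compound exposure lasted three days at 37 degrees C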
# [11] = P. berghei load reduction in hepatocytes – cell-based, HepG2, luciferase luminescence, HepG2 viability, primary screen (AID 624349; in the data active = parasite load remaining mostly below about 12%, no sharp cut-off; inactive = mostly above about 10%;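 note: 100% = mean of DMSO negative control wells on the same plate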); details: P. berghei liver stage in HepG2, luciferase luminescence, concentration not given here; parasite load remaining: stronger effect = lower value; viability: measured here: HepG2 viability without parasites
# [12] = MELAS cybrid and Rieske KO viability enhancers – cell-based, MELAS cybrids, Rieske KO mouse fibroblasts, CellTiter-Glo, primary screen (AID 1508586;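 active = mean z-score across replicates of 1.96 or higher in either the MELAS or the Rieske mutant cell line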;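 note: z relative to plate mean and SD of compound and empty wells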); details: low glucose
# [13] = molecular target: Mitogen-activated protein kinase 7 (Homo sapiens) (UniProt Q13164); assay: Gal4-ERK5 driven luciferase induction – cell-based, HTS, primary screen (AID 1508626;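 active = luciferase signal above three times the same-plate solvent-only control wells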;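 note: luciferase driven by Gal4-ERK5 fusion binding five Gal4 sites before minimal TATA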); details: HeLa Gal4-ERK5 transactivation, 18 h, at 5 µM, stronger effect = higher value
# [14] = stronger effect = lower value, cell number ratio, induced over uninduced
# [15] = measured here: relative caspase fold change +Dox/-Dox
# [16] = measured here: total cells with miR-34 induction, stronger effect = lower value
# [17] = measured here: total cells without miR-34 induction
# [18] = MELAS cybrid survival, CellTiter-Glo 48 h, stronger effect = higher value
# [19] = Rieske KO mouse fibroblast survival, CellTiter-Glo 72 h
# Chain of NAD(+) hydrolase SARM1 (Homo sapiens) (Q6SZW1 whole entry, looked up): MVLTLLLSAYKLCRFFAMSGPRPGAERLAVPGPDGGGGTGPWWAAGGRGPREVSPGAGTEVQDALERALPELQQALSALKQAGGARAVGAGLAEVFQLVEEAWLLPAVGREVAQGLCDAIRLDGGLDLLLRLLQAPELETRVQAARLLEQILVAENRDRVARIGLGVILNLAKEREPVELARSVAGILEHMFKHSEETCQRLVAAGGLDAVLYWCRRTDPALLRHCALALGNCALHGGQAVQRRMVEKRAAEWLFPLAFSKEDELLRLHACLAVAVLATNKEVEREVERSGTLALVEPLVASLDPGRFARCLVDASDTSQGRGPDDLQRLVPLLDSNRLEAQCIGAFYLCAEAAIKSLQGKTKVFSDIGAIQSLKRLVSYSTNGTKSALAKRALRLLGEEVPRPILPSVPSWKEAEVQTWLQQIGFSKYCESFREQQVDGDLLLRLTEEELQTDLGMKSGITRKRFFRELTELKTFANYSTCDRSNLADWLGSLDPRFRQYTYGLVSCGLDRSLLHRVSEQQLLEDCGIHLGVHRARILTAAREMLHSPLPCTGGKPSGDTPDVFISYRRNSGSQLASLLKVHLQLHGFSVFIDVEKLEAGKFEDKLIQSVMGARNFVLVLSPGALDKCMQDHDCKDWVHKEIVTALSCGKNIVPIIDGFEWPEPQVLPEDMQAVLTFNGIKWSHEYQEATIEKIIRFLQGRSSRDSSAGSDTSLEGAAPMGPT
# Chain of Mitogen-activated protein kinase 7 (Homo sapiens) (Q13164 whole entry, looked up, the tested form may be a part): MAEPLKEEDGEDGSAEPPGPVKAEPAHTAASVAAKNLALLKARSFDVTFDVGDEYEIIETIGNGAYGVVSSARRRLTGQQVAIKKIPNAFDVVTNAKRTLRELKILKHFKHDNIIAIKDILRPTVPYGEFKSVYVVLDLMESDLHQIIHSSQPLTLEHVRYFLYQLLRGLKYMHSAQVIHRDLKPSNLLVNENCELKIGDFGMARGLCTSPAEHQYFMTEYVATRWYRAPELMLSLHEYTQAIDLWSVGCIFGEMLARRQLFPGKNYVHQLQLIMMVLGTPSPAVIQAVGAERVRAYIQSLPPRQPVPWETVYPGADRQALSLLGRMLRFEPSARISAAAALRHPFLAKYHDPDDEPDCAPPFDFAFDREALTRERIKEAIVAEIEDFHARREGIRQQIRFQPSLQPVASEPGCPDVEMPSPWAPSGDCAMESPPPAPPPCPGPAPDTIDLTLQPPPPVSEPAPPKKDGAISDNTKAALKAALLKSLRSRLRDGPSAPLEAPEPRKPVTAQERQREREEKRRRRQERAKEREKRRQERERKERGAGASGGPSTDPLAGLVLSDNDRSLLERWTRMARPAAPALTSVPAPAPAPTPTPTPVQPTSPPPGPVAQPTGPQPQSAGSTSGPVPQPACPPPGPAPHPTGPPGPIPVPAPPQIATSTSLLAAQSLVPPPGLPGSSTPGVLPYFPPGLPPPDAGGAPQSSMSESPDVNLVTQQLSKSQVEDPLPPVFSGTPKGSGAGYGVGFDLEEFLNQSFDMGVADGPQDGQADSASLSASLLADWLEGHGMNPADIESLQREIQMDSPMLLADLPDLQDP
smiles,measurement,setting,value
Cc1oc(S(=O)(=O)N2CCCCC2)cc1NC(=O)Nc1ccccc1,fold change,[1]; [14],0.9 (inactive)
same,fold change,[1]; [15],1.24
same,cell count,[1]; [16],5590
same,cell count,[1]; [17],6210
same,SSMD,[2],2.84
same,cell count,[2],6950
same,plate-normalised HSF1 focus index,[2],1.17 (inactive)
Nc1ccn(C2O[C@H](CO)[C@@H](O)C2(F)F)c(=O)n1 (stereo partly drawn),fold change,[1]; [14],1.18 (inactive)
same,fold change,[1]; [15],1.01
same,cell count,[1]; [16],1960
same,cell count,[1]; [17],1660
same,outcome,[3],inactive
same,z-score,[4],-1.32 (inactive)
N=C(N)SCCc1ccc(CCSC(=N)N)cc1,period change,[5],-0.135 h (inactive)
same,inhibition,[6],-5% (inactive)
same,fluorescence ratio (interference),[7],0.9 (inactive)
same,fold change,[1]; [14],1.11 (inactive)
same,fold change,[1]; [15],0.636
same,cell count,[1]; [16],5830
same,cell count,[1]; [17],5230
same,SSMD,[2],1.43
same,cell count,[2],7320
same,plate-normalised HSF1 focus index,[2],1.08 (inactive)
CCOC(=O)[C@H](CCc1ccccc1)N[C@@H](C)C(=O)N1[C@H](C(=O)O)C[C@H]2CCCC[C@@H]21,inhibition,[6],-4% (inactive)
same,fluorescence ratio (interference),[7],1 (inactive)
same,fold change,[1]; [14],1.13 (inactive)
same,fold change,[1]; [15],0.831
same,cell count,[1]; [16],11100
same,cell count,[1]; [17],9850
same,outcome,[3],inactive
same,remaining NAD,[8],10 nM (inactive)
same,z-score,[4],0.51 (inactive)
CCCCC[C@H](O)/C=C/C=C\C/C=C\C/C=C\CCCC(=O)O,survival,[9],53.7 (inactive)
same,fold change,[1]; [14],1.03 (inactive)
same,fold change,[1]; [15],1.58
same,cell count,[1]; [16],5880
same,cell count,[1]; [17],5700
same,fold fluorescence,[10],4.64 [at 1 µM] (inactive)
O=C(O)c1cc(N(Cc2ccccc2O)Cc2cc(O)ccc2O)ccc1O,survival,[9],94.2 (inactive)
same,fold change,[1]; [14],0.907 (inactive)
same,fold change,[1]; [15],1.1
same,cell count,[1]; [16],5160
same,cell count,[1]; [17],5680
same,fold fluorescence,[10],4.34 [at 131.1 µM] (inactive)
CO/N=C(\C(=O)N[C@@H]1C(=O)N2C(C(=O)O)=C(COC(C)=O)CS[C@H]12)c1csc(N)n1,parasite load remaining,[11],16.7% (inactive)
same,viability,[11],71.5%
same,fold change,[1]; [14],0.894 (inactive)
same,fold change,[1]; [15],1.17
same,cell count,[1]; [16],9420
same,cell count,[1]; [17],10500
same,outcome,[3],inactive
same,z-score,[12]; [18],0.329 (inactive)
same,z-score,[12]; [19],0.781
same,z-score,[4],-0.18 (inactive)
COc1ccc(C(=O)/C(Cc2cc(OC)c(OC)c(OC)c2)=C(\C(=O)O)c2ccc3c(c2)OCO3)cc1,fold change,[1]; [14],1.31 (inactive)
same,fold change,[1]; [15],1.24
same,cell count,[1]; [16],3900
same,cell count,[1]; [17],2980
same,outcome,[3],inactive
same,z-score,[4],-1.33 (inactive)
CCCCC/C=C\C/C=C\CCCCCCCC(N)=O,survival,[9],66.5 (inactive)
same,fold change,[1]; [14],0.981 (inactive)
same,fold change,[1]; [15],1.16
same,cell count,[1]; [16],6200
same,cell count,[1]; [17],6320
same,fold fluorescence,[10],4.31 (inactive)
N#C/C(=C\c1cc(Cl)cc(Cl)c1)c1cccnc1,survival,[9],87.3 (inactive)
same,fold change,[1]; [14],1.04 (inactive)
same,fold change,[1]; [15],0.973
same,cell count,[1]; [16],1950
same,cell count,[1]; [17],1890
same,fold fluorescence,[10],4 [at 181.7 µM] (inactive)
CCCCS(=N)(=O)CC[C@H](N)C(=O)O (stereo partly drawn),period change,[5],-0.045 h (inactive)
same,inhibition,[6],-2% (inactive)
same,fluorescence ratio (interference),[7],1 (inactive)
same,fold change,[1]; [14],0.972 (inactive)
same,fold change,[1]; [15],2.07
same,cell count,[1]; [16],9810
same,cell count,[1]; [17],10100
same,outcome,[3],inactive
same,luciferase signal,[13],48 AU (inactive)
same,z-score,[4],-0.84 (inactive)
C=CC(=O)N1CCCC(n2nc(-c3ccc(Oc4ccccc4)cc3)c3c(N)ncnc32)C1 (stereo not drawn),fold change,[1]; [14],0.863 (inactive)
same,fold change,[1]; [15],0.762
same,cell count,[1]; [16],7670
same,cell count,[1]; [17],8890
same,SSMD,[2],2.74
same,cell count,[2],7290
same,plate-normalised HSF1 focus index,[2],1.17 (inactive)
same,z-score,[12]; [18],-0.153 (inactive)
same,z-score,[12]; [19],-0.517
N[C@@H]1CCCC[C@H]1N.O=C(O)C(=O)O.[Pt],parasite load remaining,[11],182% (inactive)
same,viability,[11],134%
same,fold change,[1]; [14],0.972 (inactive)
same,fold change,[1]; [15],1.18
same,cell count,[1]; [16],4570
same,cell count,[1]; [17],4710
same,SSMD,[2],1.36
same,cell count,[2],7520
same,plate-normalised HSF1 focus index,[2],1.09 (inactive)
same,z-score,[12]; [18],0.335 (inactive)
same,z-score,[12]; [19],-0.474
same,z-score,[4],1.01 (inactive)
CCCCCCCCCCCCCCCCCCN(CCCCCCCCCCCCCCCCCC)CCCN(CCO)CCO,fold change,[1]; [14],0.981 (inactive)
same,fold change,[1]; [15],1.42
same,cell count,[1]; [16],10100
same,cell count,[1]; [17],10300
same,outcome,[3],inactive
same,z-score,[4],0.39 (inactive)
Brc1cc2c(cc1[C@H]1Nc3ccccc3[C@H]3C=CC[C@H]31)OCO2,fold change,[1]; [14],1.18 (inactive)
same,fold change,[1]; [15],1.55
same,cell count,[1]; [16],6800
same,cell count,[1]; [17],5750
same,outcome,[3],inactive
same,z-score,[4],-0.59 (inactive)
CCCCC/C=C\C[C@H](O)/C=C/C=C\C/C=C\CCCC(=O)O,survival,[9],93.5 (inactive)
same,fold change,[1]; [14],0.969 (inactive)
same,fold change,[1]; [15],1.13
same,cell count,[1]; [16],5180
same,cell count,[1]; [17],5340
same,fold fluorescence,[10],4.99 [at 1 µM] (inactive) and 5.6 [at 1 µM] (inactive)
CS(=O)(=O)c1ccc(-n2nc(C(F)(F)F)cc2-c2ccc(F)cc2)cc1,fold change,[1]; [14],1.12 (inactive)
same,fold change,[1]; [15],0.872
same,cell count,[1]; [16],9270
same,cell count,[1]; [17],8270
same,outcome,[3],inactive
same,z-score,[4],0.62 (inactive)
COCCCCCCCCCCCC(=O)O,survival,[9],81.7 (inactive)
same,fold change,[1]; [14],0.981 (inactive)
same,fold change,[1]; [15],1.11
same,cell count,[1]; [16],5900
same,cell count,[1]; [17],6020
same,fold fluorescence,[10],7.84 (inactive)
COCCOc1cc2ncnc(Cl)c2cc1OCCOC,fold change,[1]; [14],1.03 (inactive)
same,fold change,[1]; [15],1.13
same,cell count,[1]; [16],9200
same,cell count,[1]; [17],8960
same,outcome,[3],inactive
same,z-score,[4],-0.675 (inactive)
CCCCCCC/C=C\CCCCCCCCC(=O)O,period change,[5],0.02 h (inactive)
same,inhibition,[6],-4% (inactive)
same,fluorescence ratio (interference),[7],0.9 (inactive)
same,fold change,[1]; [14],1.08 (inactive)
same,fold change,[1]; [15],0.494
same,cell count,[1]; [16],10900
same,cell count,[1]; [17],10100
same,outcome,[3],inactive
same,z-score,[4],0.87 (inactive)
